Bioassay records as filed in PubChem BioAssay.
MEKK2 mut-MEK5 = MEK5 binding signal on mutant MEKK2 PB1, primary screen, biochemical, multiplex bead flow cytometry, Alexa488-MEK5; actives 0.35% (n = 290,000); percent response, % at 10 µM; Alexa488-MEK5 binding to MEKK2 mutant; in the data active means percent response above about 24%, passing the limit was not always enough
MEKK3 PB1 HTS = modulators of MEKK3-MEK5 PB1 binding, primary screen, biochemical, wildtype MEKK3, multiplex bead flow cytometry, Alexa488-MEK5; bead-based flow cytometry, Alexa488-MEK5 binding to MEKK3; actives lie on both sides; 0 = blocked by unlabeled MEK5, 100 = vehicle; binding response (% of control), % at 10 µM; actives 1.4% (n = 290,000);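 active means binding response more than 3 SD above or below the average of its plate-row segment, actives on both sides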;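 further: Alexa488 bead fluorescence after subtracting the streptavidin-only scavenger bead signal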
UBC13 polyUb = UBC13 polyubiquitin chain formation inhibitors, primary screen, biochemical, TR-FRET, uHTS; Ubiquitin-conjugating enzyme E2 N (Homo sapiens), P61088; inhibition, % at 20 µM; actives 0.47% (n = 330,000); in the data active means inhibition above about 45%, passing the limit was not always enough
Target sequence (P61088 whole entry, looked up): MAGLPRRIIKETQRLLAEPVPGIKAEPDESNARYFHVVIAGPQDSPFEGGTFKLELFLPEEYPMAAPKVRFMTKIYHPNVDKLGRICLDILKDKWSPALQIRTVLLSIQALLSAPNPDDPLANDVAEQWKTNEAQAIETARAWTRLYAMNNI
MEKK2 WT-MEK5 = modulators of MEK5 binding to wildtype MEKK2, primary screen, biochemical, multiplex bead flow cytometry, Alexa488-MEK5; Mitogen-activated protein kinase kinase kinase 2 (Homo sapiens), Q9Y2U5; Alexa488-MEK5 binding to MEKK2 WT; actives lie on both sides; binding response (% of control), % at 10 µM; actives 1.1% (n = 290,000); AID 1531, 2009; in the data active means binding response below about 67% or above about 130%
MEKK2wt confirm = modulators of MEK5 binding to wildtype MEKK2, confirmation, biochemical, single concentration, multiplex bead flow cytometry. AID 1892, 2009. Alexa488-MEK5 binding to MEKK2 WT; actives lie on both sides. binding response (% of control), % at 10 µM. shares compounds with MEKK3 PB1 HTS. actives 2.4% (n = 5,900); in the data active means binding response below about 16% or above about 210%; inactive means in between
MEKK2mut-MEK5 = mutant MEKK2 PB1-MEK5 binding signal retest – biochemical, single concentration, multiplex bead flow cytometry, confirmation; Alexa488-MEK5 binding to MEKK2 mutant; actives 2% (n = 5,900); shares compounds with MEKK3 PB1 HTS; AID 1893, 2009; percent response, % at 10 µM; in the data active means percent response mostly above about 71%, no sharp cut-off; inactive means mostly below about 38%;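 further: higher means compound restores mutant binding toward wildtype level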
MEKK3 confirm = MEKK3 wild-type PB1 binding to MEK5, inhibitors, confirmation, biochemical, bead multiplex flow cytometry, single concentration, wildtype; shares compounds with MEKK3 PB1 HTS; Alexa488-MEK5 binding to MEKK3; active compounds read low; binding response (% of control), % at 10 µM; actives 1.8% (n = 5,900); AID 1894, 2009;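 active means binding response below 72% of control, or above a set upper limit, though filed actives all read lower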;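 further: lower values mean stronger disruption of MEK5 binding to MEKK3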
Hits are given with their value; [ ] = dose if it differs, or a comment. An excerpt weighted towards active compounds, which were near 2.3% of everything screened.

`CCCCN1C(=S)NC[C@@H]1Cc1ccccc1` gave MEKK2 mut-MEK5 inactive, MEKK3 PB1 HTS inactive, UBC13 polyUb inactive and MEKK2 WT-MEK5 inactive.
Screening COc1ccc(CCNC(=O)c2ccc3c(c2)NC(=O)C(CSCc2cc(C)ccc2C)N3)cc1OC (centres undefined) returned MEKK2 mut-MEK5 inactive, MEKK3 PB1 HTS inactive, UBC13 polyUb inactive and MEKK2 WT-MEK5 inactive.
Screening CCCn1c(SCC(=O)Nc2sc(C)c(C)c2C#N)nnc1C(C)C returned MEKK2 mut-MEK5 inactive, MEKK3 PB1 HTS 124.0, UBC13 polyUb inactive, MEKK2 WT-MEK5 inactive, MEKK2wt confirm inactive, MEKK2mut-MEK5 inactive and MEKK3 confirm inactive.
Cc1cccc(C)c1NC(=O)COC(=O)COc1ccc2c(C)cc(=O)oc2c1 was read as MEKK2 mut-MEK5 inactive, MEKK3 PB1 HTS inactive, UBC13 polyUb inactive and MEKK2 WT-MEK5 inactive.
CN(C)C(=S)Nc1ccc2c(c1)OCCO2 was read as MEKK2 mut-MEK5 inactive, MEKK3 PB1 HTS inactive, UBC13 polyUb inactive and MEKK2 WT-MEK5 inactive.
For N#CCNC(=O)C1c2ccccc2Oc2ccccc21 the results were MEKK2 mut-MEK5 inactive, MEKK3 PB1 HTS inactive, UBC13 polyUb inactive and MEKK2 WT-MEK5 inactive.
Screening COc1cc(OC)c(C(=O)OCC(=O)NC2CCCCCCC2)cc1OC returned UBC13 polyUb inactive.
CCCCN1C(=N)N([C@@H](C)CN2CCC[C@H]2CN2C(N)=NC[C@H]2CC(C)C)C[C@H]1[C@H](C)CC was read as UBC13 polyUb inactive.
Cc1ccc2nc(-c3ccncc3)c(NC3CCCCC3)n2c1 was read as MEKK2 mut-MEK5 inactive, MEKK3 PB1 HTS inactive, UBC13 polyUb inactive and MEKK2 WT-MEK5 inactive.
Screening CC(c1ccccc1)C1OCC(C[N+]2(C)CCCCC2)O1 (centres undefined) returned MEKK2 mut-MEK5 inactive, MEKK3 PB1 HTS 43[inhibitor], UBC13 polyUb inactive, MEKK2 WT-MEK5 47[inhibitor], MEKK2wt confirm inactive, MEKK2mut-MEK5 inactive and MEKK3 confirm inactive.
Screening N#C/C(=C(/O)COC(=O)c1ccc(C#N)cc1)c1nc2ccccc2s1 returned MEKK2 mut-MEK5 inactive, MEKK3 PB1 HTS inactive, UBC13 polyUb inactive, MEKK2 WT-MEK5 -1.0[inhibitor], MEKK2wt confirm inactive, MEKK2mut-MEK5 inactive and MEKK3 confirm inactive.
CCN(CC)CCCN(C(=O)c1ccccc1F)c1nc(-c2ccc(OC)cc2)cs1 was read as MEKK2 mut-MEK5 inactive, MEKK3 PB1 HTS inactive, UBC13 polyUb inactive, MEKK2 WT-MEK5 156, MEKK2wt confirm inactive, MEKK2mut-MEK5 inactive and MEKK3 confirm inactive.
Screening CN1C(=O)CSC1=NC12CC3CC(CC(C3)C1)C2 returned MEKK2 mut-MEK5 inactive, MEKK3 PB1 HTS 20.0[inhibitor], UBC13 polyUb inactive, MEKK2 WT-MEK5 30.0[inhibitor], MEKK2wt confirm inactive, MEKK2mut-MEK5 inactive and MEKK3 confirm inactive.
For O=C(c1ccc(Cl)s1)N1CCN(S(=O)(=O)c2ccc(Cl)cc2)CC1 the results were UBC13 polyUb inactive.
`CCCCCCCCO` gave UBC13 polyUb inactive.
Screening CCS(=O)(=O)c1ccc2oc(SCC(=O)N3CCCCC3)nc2c1 returned MEKK2 mut-MEK5 inactive, MEKK3 PB1 HTS 48[inhibitor], UBC13 polyUb inactive, MEKK2 WT-MEK5 inactive, MEKK2wt confirm inactive, MEKK2mut-MEK5 inactive and MEKK3 confirm inactive.
Screening CCN(CC)C(=O)c1c([N+](=O)[O-])c(C(C)(C)C)nn1C returned MEKK2 mut-MEK5 inactive, MEKK3 PB1 HTS 140, UBC13 polyUb inactive, MEKK2 WT-MEK5 inactive, MEKK2wt confirm inactive, MEKK2mut-MEK5 inactive and MEKK3 confirm inactive.
For Cc1c(/C=N/NC(=O)c2ccc(O)cc2)c2ccccn2c1C(=O)c1ccc(F)cc1 the results were MEKK2 mut-MEK5 inactive, MEKK3 PB1 HTS inactive, UBC13 polyUb inactive and MEKK2 WT-MEK5 inactive.
`CCOc1ccccc1C(=O)N[C@H](C(=O)Nc1nc2c(s1)CCCC2)C(C)C` gave MEKK2 mut-MEK5 inactive, MEKK3 PB1 HTS 137.0, UBC13 polyUb inactive, MEKK2 WT-MEK5 inactive, MEKK2wt confirm inactive, MEKK2mut-MEK5 inactive and MEKK3 confirm inactive.
Screening Cc1ccc(CN(C)c2ccc(S(=O)(=O)N3CCCC3)cn2)cc1 returned UBC13 polyUb inactive.
O=C(CN1CCC(C(=O)c2ccc(F)cc2)CC1)Nc1ccc(F)cc1 was read as MEKK2 mut-MEK5 inactive, MEKK3 PB1 HTS 46[inhibitor], UBC13 polyUb inactive, MEKK2 WT-MEK5 inactive, MEKK2wt confirm inactive, MEKK2mut-MEK5 inactive and MEKK3 confirm inactive.
`COc1ccc(Nc2ccnc3ccccc23)cc1` gave MEKK2 mut-MEK5 inactive, MEKK3 PB1 HTS inactive, UBC13 polyUb inactive and MEKK2 WT-MEK5 inactive.
Screening CNC(=S)NCc1ccc(OC)cc1 returned MEKK2 mut-MEK5 inactive, MEKK3 PB1 HTS 55.0[inhibitor], UBC13 polyUb inactive, MEKK2 WT-MEK5 inactive, MEKK2wt confirm inactive, MEKK2mut-MEK5 inactive and MEKK3 confirm inactive.
CCOC(=O)[C@H]1[C@H]2COc3ccc(Br)cc3[C@H]2N2C(=O)CNC(=O)[C@@]12C was read as UBC13 polyUb inactive.
Screening Nc1nnc(SCC(=O)Nc2sc3c(c2C(=O)c2ccccc2)CCCC3)s1 returned MEKK2 mut-MEK5 inactive, MEKK3 PB1 HTS inactive, UBC13 polyUb inactive and MEKK2 WT-MEK5 inactive.
For O=C(O)c1cc(S(=O)(=O)Nc2ccc3cn[nH]c3c2)ccc1Cl the results were UBC13 polyUb inactive.
`CN1CCN(c2cc(-c3ccccc3)nc3cc(-c4ccc(F)cc4)nn23)CC1` gave MEKK2 mut-MEK5 34, MEKK3 PB1 HTS inactive, UBC13 polyUb inactive, MEKK2 WT-MEK5 152, MEKK2wt confirm inactive, MEKK2mut-MEK5 inactive and MEKK3 confirm inactive.
COc1ccc(C(=O)NC2CCN(CC(=O)NCc3cccc(OC)c3)CC2)cc1 was read as MEKK2 mut-MEK5 inactive, MEKK3 PB1 HTS inactive, UBC13 polyUb inactive and MEKK2 WT-MEK5 inactive.
